Data as given in ChEMBL document CHEMBL1961873, “Compounds: GSK PKIS; Assays: Nanosyn kinase panel” (2012).

What was measured:
[1] = target: Sphingosine kinase 1 (Homo sapiens) (UniProt Q9NYA1); conditions: at 1 µM;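 note: mean SPHK1 inhibition value reported from the GSK PKIS kinase panel screen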
[2] = target: T1, Sphingosine kinase 2 (Homo sapiens) (UniProt Q9NRA0); conditions: at 0.1 µM
T1 sequence (whole entry): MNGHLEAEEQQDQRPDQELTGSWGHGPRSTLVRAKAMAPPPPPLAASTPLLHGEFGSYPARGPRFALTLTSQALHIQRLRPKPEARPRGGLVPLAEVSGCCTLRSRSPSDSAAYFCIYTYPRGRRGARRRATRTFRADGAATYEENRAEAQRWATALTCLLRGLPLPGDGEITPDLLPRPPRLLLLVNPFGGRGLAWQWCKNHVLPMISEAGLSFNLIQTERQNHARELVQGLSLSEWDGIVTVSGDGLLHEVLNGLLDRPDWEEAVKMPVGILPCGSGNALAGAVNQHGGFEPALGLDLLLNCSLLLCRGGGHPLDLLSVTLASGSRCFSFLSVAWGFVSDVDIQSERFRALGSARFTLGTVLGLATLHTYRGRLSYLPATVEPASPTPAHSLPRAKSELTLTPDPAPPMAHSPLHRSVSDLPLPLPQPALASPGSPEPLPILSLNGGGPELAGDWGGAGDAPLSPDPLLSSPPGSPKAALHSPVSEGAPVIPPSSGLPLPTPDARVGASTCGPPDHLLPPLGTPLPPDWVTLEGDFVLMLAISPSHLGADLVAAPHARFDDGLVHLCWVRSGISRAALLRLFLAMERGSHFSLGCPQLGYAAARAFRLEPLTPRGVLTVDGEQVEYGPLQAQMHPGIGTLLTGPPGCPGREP

[3] = target: T1, Sphingosine kinase 2 (Homo sapiens); conditions: at 1 µM
[4] = target: Casein kinase II subunit alpha (Homo sapiens) (UniProt P68400); conditions: at 0.1 µM
[5] = target: Casein kinase II subunit alpha (Homo sapiens) (UniProt P68400); conditions: at 1 µM
[6] = target: T2, Inhibitor of nuclear factor kappa-B kinase subunit alpha (Homo sapiens) (UniProt O15111); conditions: at 0.1 µM
T2 sequence (whole entry): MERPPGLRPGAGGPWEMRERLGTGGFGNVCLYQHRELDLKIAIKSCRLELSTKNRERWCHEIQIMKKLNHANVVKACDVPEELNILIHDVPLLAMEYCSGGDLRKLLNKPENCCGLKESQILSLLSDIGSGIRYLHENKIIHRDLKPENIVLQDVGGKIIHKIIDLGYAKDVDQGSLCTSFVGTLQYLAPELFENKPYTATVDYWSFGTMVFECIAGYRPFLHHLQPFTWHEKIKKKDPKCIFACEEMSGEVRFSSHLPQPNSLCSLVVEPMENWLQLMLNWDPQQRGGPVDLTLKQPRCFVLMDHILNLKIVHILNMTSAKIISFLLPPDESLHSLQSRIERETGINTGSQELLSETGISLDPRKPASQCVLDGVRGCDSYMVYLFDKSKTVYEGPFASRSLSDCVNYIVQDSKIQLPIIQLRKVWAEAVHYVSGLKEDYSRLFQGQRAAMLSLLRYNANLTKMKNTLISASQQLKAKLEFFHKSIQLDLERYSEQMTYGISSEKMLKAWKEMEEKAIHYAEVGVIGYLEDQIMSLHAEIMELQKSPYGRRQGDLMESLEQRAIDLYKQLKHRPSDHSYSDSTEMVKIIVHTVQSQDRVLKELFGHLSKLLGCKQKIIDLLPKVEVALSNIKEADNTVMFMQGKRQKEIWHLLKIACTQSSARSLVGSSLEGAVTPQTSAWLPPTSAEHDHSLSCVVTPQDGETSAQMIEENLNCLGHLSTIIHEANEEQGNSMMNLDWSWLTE

[7] = target: T2, Inhibitor of nuclear factor kappa-B kinase subunit alpha (Homo sapiens); conditions: at 1 µM
[8] = target: T3, Inhibitor of nuclear factor kappa-B kinase subunit beta (Homo sapiens) (UniProt O14920); conditions: at 0.1 µM
T3 sequence (whole entry): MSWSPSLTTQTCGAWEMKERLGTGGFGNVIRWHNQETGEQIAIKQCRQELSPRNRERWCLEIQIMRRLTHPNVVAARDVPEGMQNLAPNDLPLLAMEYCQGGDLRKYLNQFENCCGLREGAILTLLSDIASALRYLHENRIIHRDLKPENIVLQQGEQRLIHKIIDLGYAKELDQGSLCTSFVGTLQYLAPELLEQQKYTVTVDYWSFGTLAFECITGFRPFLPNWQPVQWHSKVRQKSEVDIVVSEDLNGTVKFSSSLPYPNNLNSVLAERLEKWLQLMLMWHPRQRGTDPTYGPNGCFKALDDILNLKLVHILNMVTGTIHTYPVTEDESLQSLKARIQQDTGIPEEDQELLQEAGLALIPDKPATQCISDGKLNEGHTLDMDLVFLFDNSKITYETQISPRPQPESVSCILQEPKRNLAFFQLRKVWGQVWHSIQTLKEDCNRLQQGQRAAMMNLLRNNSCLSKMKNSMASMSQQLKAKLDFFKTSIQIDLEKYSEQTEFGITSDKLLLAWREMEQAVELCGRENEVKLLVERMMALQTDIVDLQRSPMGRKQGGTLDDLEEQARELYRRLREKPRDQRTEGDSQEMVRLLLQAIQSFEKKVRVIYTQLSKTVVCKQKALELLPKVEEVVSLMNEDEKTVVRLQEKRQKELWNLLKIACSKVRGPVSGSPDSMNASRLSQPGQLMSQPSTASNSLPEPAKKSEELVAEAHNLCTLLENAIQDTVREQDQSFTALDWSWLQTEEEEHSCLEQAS

[9] = target: T3, Inhibitor of nuclear factor kappa-B kinase subunit beta (Homo sapiens); conditions: at 1 µM
[10] = target: T4, Inhibitor of nuclear factor kappa-B kinase subunit epsilon (Homo sapiens) (UniProt Q14164); conditions: at 0.1 µM
T4 sequence (whole entry): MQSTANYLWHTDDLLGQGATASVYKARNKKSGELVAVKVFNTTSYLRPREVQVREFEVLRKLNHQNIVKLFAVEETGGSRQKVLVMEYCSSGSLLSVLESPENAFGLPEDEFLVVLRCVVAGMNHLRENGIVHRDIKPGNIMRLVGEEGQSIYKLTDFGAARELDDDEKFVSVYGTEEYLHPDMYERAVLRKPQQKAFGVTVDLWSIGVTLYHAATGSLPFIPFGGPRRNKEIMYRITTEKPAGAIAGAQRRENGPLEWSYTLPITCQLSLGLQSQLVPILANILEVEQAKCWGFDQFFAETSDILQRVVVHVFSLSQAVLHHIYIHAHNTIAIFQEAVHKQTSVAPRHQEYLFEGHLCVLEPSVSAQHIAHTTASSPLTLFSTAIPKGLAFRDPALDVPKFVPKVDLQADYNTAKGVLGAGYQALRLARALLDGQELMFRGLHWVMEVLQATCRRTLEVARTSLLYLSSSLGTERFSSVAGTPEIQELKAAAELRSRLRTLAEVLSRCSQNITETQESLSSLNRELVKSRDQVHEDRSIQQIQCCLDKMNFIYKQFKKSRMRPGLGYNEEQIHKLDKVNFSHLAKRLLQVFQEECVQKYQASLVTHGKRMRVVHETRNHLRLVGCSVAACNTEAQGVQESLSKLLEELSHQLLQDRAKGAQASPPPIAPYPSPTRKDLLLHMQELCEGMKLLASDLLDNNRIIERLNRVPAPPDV

[11] = target: T4, Inhibitor of nuclear factor kappa-B kinase subunit epsilon (Homo sapiens); conditions: at 1 µM
[12] = target: T5, Serine/threonine-protein kinase Nek1 (Homo sapiens) (UniProt Q96PY6); conditions: at 0.1 µM
T5 sequence (whole entry): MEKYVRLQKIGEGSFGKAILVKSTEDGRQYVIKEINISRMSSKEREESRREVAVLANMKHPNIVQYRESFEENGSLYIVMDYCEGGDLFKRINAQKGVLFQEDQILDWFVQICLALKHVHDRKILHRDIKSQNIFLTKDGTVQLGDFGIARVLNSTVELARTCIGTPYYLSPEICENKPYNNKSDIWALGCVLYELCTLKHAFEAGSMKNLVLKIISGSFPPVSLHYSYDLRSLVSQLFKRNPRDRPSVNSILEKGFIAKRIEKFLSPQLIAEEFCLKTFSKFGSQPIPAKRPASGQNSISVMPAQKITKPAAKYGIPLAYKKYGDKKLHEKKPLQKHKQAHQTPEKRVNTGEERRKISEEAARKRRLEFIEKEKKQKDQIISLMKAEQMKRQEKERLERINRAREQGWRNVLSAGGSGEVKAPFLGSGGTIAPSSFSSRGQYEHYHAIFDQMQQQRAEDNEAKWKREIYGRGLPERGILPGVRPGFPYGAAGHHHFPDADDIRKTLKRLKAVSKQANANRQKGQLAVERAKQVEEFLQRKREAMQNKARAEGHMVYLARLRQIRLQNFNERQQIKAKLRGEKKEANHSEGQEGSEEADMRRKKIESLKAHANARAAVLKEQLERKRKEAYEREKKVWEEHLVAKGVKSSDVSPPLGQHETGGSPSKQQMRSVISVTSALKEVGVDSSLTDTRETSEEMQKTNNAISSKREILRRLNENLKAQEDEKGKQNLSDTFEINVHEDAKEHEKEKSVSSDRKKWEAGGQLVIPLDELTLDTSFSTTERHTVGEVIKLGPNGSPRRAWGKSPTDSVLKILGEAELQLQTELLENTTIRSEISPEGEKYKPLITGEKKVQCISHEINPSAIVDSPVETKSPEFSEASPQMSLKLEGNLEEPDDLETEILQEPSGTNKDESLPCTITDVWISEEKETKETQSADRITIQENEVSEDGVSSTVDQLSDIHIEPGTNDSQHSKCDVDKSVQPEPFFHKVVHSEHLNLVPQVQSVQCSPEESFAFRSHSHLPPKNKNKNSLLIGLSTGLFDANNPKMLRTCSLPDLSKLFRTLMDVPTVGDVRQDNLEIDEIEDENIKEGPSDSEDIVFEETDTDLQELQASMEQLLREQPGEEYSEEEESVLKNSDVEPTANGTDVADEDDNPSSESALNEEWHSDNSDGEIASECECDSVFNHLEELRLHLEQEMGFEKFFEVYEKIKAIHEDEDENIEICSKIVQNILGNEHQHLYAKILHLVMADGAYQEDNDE

[13] = target: T5, Serine/threonine-protein kinase Nek1 (Homo sapiens); conditions: at 1 µM
[14] = target: T6, Serine/threonine-protein kinase Nek2 (Homo sapiens) (UniProt P51955); conditions: at 0.1 µM
T6 sequence (whole entry): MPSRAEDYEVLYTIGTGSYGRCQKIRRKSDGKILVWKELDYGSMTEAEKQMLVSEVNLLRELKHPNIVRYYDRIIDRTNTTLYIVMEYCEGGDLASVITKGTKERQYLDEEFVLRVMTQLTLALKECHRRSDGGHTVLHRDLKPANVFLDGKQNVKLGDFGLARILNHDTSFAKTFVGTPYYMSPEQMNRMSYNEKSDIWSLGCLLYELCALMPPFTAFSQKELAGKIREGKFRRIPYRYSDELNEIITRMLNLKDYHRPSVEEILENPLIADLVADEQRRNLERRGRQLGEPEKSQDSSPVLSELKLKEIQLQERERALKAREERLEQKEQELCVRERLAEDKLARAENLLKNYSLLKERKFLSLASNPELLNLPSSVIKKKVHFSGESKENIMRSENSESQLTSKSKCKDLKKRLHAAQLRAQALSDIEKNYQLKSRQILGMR

[15] = target: T6, Serine/threonine-protein kinase Nek2 (Homo sapiens); conditions: at 1 µM
[16] = target: Serine/threonine-protein kinase Nek6 (Homo sapiens) (UniProt Q9HC98); conditions: at 0.1 µM
[17] = target: Serine/threonine-protein kinase Nek6 (Homo sapiens) (UniProt Q9HC98); conditions: at 1 µM
[18] = target: Serine/threonine-protein kinase Nek7 (Homo sapiens) (UniProt Q8TDX7); conditions: at 0.1 µM
[19] = target: Serine/threonine-protein kinase Nek7 (Homo sapiens) (UniProt Q8TDX7); conditions: at 1 µM
[20] = target: T7, Serine/threonine-protein kinase Nek9 (Homo sapiens) (UniProt Q8TD19); conditions: at 0.1 µM;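 note: reported value is the mean percent inhibition of NEK9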
T7 sequence (whole entry): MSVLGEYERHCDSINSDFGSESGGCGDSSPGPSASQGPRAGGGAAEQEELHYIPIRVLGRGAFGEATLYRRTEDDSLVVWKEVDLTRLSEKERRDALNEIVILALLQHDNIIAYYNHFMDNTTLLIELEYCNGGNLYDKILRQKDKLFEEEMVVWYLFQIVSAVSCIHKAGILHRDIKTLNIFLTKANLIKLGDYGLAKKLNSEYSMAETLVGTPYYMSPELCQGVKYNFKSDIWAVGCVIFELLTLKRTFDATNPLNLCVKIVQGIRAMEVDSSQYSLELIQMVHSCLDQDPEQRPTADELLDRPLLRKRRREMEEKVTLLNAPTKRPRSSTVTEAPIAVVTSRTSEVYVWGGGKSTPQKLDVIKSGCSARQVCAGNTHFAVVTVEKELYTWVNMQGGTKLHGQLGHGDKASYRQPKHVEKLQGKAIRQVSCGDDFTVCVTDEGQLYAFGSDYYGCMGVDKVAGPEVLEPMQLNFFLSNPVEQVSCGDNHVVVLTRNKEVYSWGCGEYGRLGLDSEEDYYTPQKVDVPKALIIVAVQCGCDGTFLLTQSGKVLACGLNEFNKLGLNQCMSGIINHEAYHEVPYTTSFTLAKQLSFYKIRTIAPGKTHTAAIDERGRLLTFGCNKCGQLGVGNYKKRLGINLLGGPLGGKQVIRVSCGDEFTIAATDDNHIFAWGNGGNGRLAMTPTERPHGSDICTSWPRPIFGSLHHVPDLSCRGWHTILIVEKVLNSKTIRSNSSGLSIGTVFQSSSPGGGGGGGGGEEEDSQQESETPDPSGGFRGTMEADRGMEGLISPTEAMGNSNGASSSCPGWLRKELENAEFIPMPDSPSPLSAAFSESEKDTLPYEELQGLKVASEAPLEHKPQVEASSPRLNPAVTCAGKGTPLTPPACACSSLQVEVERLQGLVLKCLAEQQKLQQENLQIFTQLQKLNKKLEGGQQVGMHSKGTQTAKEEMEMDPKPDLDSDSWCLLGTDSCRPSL

Sequence of Casein kinase II subunit alpha (Homo sapiens) (P68400 whole entry, looked up): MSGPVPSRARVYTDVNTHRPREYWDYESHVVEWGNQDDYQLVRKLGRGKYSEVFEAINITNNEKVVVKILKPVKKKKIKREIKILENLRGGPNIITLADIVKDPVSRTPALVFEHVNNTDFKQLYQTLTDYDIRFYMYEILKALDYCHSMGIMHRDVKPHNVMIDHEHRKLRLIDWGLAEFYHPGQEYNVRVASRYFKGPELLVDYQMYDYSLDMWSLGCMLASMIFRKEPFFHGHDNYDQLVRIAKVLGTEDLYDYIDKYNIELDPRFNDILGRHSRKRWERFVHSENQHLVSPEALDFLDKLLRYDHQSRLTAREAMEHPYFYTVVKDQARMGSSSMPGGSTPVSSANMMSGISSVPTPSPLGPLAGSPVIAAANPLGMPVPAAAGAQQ
Sequence of Serine/threonine-protein kinase Nek6 (Homo sapiens) (Q9HC98 whole entry): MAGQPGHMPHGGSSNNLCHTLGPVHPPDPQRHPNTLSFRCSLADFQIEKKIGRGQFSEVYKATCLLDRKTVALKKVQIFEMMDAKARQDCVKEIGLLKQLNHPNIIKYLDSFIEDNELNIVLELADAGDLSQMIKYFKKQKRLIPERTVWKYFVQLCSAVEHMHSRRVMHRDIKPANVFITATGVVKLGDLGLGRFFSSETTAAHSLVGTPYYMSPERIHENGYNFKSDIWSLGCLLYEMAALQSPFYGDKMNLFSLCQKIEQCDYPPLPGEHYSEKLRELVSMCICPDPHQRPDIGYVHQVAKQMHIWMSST
Sequence of Serine/threonine-protein kinase Nek7 (Homo sapiens) (Q8TDX7 whole entry, looked up): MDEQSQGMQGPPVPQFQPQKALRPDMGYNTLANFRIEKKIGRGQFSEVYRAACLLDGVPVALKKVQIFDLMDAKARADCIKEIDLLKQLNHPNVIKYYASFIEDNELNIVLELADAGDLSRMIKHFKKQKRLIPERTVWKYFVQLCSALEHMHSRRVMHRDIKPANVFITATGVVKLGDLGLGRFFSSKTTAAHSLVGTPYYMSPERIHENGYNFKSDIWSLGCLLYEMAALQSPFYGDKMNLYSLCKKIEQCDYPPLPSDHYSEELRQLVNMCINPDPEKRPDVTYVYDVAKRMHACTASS
Sequence of Sphingosine kinase 1 (Homo sapiens) (Q9NYA1 whole entry): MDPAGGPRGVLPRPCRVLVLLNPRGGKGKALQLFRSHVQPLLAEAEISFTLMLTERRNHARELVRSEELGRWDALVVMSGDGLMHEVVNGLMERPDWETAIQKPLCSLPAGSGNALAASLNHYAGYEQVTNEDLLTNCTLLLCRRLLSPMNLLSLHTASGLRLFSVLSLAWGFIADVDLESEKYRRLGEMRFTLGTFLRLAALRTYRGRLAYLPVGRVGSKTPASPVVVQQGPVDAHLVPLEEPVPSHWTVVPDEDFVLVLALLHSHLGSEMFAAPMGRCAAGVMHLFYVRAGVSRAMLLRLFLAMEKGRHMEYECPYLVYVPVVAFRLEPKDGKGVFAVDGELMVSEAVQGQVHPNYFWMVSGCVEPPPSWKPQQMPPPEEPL

N#Cc1cccc(Nc2ncc(-c3ccccc3)o2)c1
inhibition [1]: -2.86%
inhibition [2]: 0.09%
inhibition [3]: -1.96%
inhibition [4]: 2.39%
inhibition [5]: 11.7%
inhibition [6]: 5.02%
inhibition [7]: 3.79%
inhibition [8]: 3.29%
inhibition [9]: 5.96%
inhibition [10]: 5.55%
inhibition [11]: 6.35%
inhibition [12]: 1.6%
inhibition [13]: 2.44%
inhibition [14]: 2.51%
inhibition [15]: 0.06%
inhibition [16]: 1.87%
inhibition [17]: 5.4%
inhibition [18]: 2.82%
inhibition [19]: 1.01%
inhibition [20]: 8.32%

NC(=O)c1ccc2c(-c3ccnc(NCCCO)n3)c(-c3ccc(F)cc3)nn2c1
inhibition [1]: -1.09%
inhibition [2]: 0.78%
inhibition [3]: -0.19%
inhibition [4]: 3.49%
inhibition [5]: 3.53%
inhibition [6]: 8.35%
inhibition [7]: 4.86%
inhibition [8]: 7.11%
inhibition [9]: 2.1%
inhibition [10]: 4.91%
inhibition [11]: 3.59%
inhibition [12]: 2.6%
inhibition [13]: 3.93%
inhibition [14]: 5.07%
inhibition [15]: 6.59%
inhibition [16]: 1.23%
inhibition [17]: -0.99%
inhibition [18]: 6.38%
inhibition [19]: 4.14%
inhibition [20]: 5.71%
